In PubChem BioAssay (Tox21):
Records with an inconclusive call do not appear. Calls of active or inactive are those of the source. Unless noted, calls follow the shape of the dose curve; as a rule, active = well fitted curve in the direction sought with a large enough effect in the repeat runs; inconclusive = weak or mixed curves; inactive = no such curve, though single readings can be large; an effect the other way counts as inactive or inconclusive.

What was measured:
[1] = A CellTox Green Cytotoxicity Assay to monitor cytotoxicity in HEK293 cells - 32 hour (AID 1224881); also: % is scaled to controls: 0 for no effect and ±100 for the full control effect; nearly all actives have a fitted effect of over 40% in size
Procedure, shortened: (§1)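 Fluorescence from a DNA-binding dye excluded by viable cells was measured repeatedly in the same HEK293 wells (600 cells/well) during continuous compound exposure at 37 C. Each assay gives one read point: 0, 8, 16, 24, 32 or 40 h.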

[2] = A CellTox Green Cytotoxicity Assay to monitor cytotoxicity in HepG2 cells - 0 hour (AID 1224882); also: % is scaled to controls: 0 for no effect and ±100 for the full control effect; nearly all actives have a fitted effect of over 35% in size
Procedure, shortened: (§2)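 Real-time cytotoxicity: fluorescence of a cell-impermeant cyanine dye binding DNA of dead HepG2 cells, measured repeatedly (0–40 h) during compound exposure at 37 C. Cells seeded 600/well with reagent, dosed after 5 h.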

[3] = A CellTox Green Cytotoxicity Assay to monitor cytotoxicity in HEK293 cells - 8 hour (AID 1224884); also: % is scaled to controls: 0 for no effect and ±100 for the full control effect; nearly all actives have a fitted effect of over 35% in size
Procedure, shortened: as §1

[4] = qHTS RealTime-Glo MT Cell Viability Assay in HepG2 cells - 16 hour (AID 1224885); also: % is scaled to controls: 0 for no effect and ±100 for the full control effect; nearly all actives have a fitted effect of over 50% in size
Procedure, shortened: (§3)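 Cells + NanoLuc/prosubstrate dispensed (600 cells/well) → 5 h at 37 C/5% CO2 → compounds in DMSO transferred → 40 h incubation at 37 C, luminescence read at 0, 8, 16, 24, 32, 40 h.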

[5] = qHTS RealTime-Glo MT Cell Viability Assay in HEK293 cells - 24 hour (AID 1224886); also: top concentration of the series differs between compounds; % is scaled to controls: 0 for no effect and ±100 for the full control effect; nearly all actives have a fitted effect of over 50% in size
Procedure, shortened: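 Tox21 10K qHTS, HEK293, 600 cells/well, RealTime-Glo reagent co-dispensed with cells; 5 h preincubation, compound by pintool, 37 C, luminescence at 0–40 h.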

[6] = A CellTox Green Cytotoxicity Assay to monitor cytotoxicity in HEK293 cells - 16 hour (AID 1224888); also: % is scaled to controls: 0 for no effect and ±100 for the full control effect; nearly all actives have a fitted effect of over 35% in size
Procedure, shortened: as §1

[7] = qHTS RealTime-Glo MT Cell Viability Assay in HepG2 cells - 0 hour (AID 1224889); also: % is scaled to controls: 0 for no effect and ±100 for the full control effect; nearly all actives have a fitted effect of over 50% in size
Procedure, shortened: as §3

[8] = A CellTox Green Cytotoxicity Assay to monitor cytotoxicity in HepG2 cells - 8 hour (AID 1224890); also: % is scaled to controls: 0 for no effect and ±100 for the full control effect; nearly all actives have a fitted effect of over 45% in size
Procedure, shortened: as §2

[9] = qHTS assay to identify small molecule antagonists of the estrogen receptor alpha (ER-alpha) signaling pathway using the BG1 cell line in the presence of 0.1 nM 17-beta-estradiol - cell viability counter screen (AID 1259241); also: % is scaled to controls: 0 for no effect and ±100 for the full control effect; nearly all actives have a fitted effect of over 40% in size
Procedure, shortened: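 Cells were plated and left 24 hr, compounds in DMSO were pinned in, 17beta-estradiol was added to 0.1 nM final, and after 22 hr CellTiter-Fluor reagent was added for 30 min before fluorescence was read.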

[10] = qHTS assay to identify small molecule antagonists of the androgen receptor (AR) signaling pathway using the MDA cell line in the presence of 0.5 nM R1881 - cell viability counter screen (AID 1259242); also: % is scaled to controls: 0 for no effect and ±100 for the full control effect; nearly all actives have a fitted effect of over 45% in size
Procedure, shortened: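 Live-cell protease activity was measured by CellTiter-Fluor fluorescence after 30 min. Before that, MDA-kb2 MMTV-luciferase cells had 16 hr at 37C without CO2, exposed to test compounds and 0.5 nM R1881 final.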

[11] = target: Estrogen receptor (Homo sapiens) (UniProt P03372); test: qHTS assay to identify small molecule antagonists of the estrogen receptor alpha (ER-alpha) signaling pathway using the BG1 cell line in the presence of 0.1 nM 17-beta-estradiol (AID 1259244); also: nearly all actives have a fitted effect of over 50% in size; also: potency is read from the fitted curve at half-maximal effect; as to activity change, negative = inhibition: % is scaled to controls: 0 for no effect and ±100 for the full control effect
Chain of Estrogen receptor (Homo sapiens) (P03372 whole entry, looked up): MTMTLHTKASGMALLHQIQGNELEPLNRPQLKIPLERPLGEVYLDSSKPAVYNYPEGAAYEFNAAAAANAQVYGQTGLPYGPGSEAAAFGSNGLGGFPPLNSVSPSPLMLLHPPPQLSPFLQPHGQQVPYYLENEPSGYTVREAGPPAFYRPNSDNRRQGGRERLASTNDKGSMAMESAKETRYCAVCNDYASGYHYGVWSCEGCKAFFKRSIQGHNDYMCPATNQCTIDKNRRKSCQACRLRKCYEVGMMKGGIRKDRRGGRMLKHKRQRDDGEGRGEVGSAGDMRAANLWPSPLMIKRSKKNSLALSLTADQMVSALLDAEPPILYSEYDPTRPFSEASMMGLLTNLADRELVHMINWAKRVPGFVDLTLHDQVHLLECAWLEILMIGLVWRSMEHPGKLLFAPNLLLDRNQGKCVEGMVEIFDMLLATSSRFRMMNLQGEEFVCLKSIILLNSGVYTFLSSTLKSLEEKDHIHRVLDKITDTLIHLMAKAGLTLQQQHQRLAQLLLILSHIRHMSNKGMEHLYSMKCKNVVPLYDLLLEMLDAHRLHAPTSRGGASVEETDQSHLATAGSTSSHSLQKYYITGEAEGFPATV
Procedure, shortened: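 Luciferase luminescence (ONE-Glo, 30 min at room temperature) was read after 22 hr at 37C exposure to compounds plus 17beta-estradiol at 0.1 nM final. Cells were VM7Luc4E2 with endogenous ER-alpha and an ERE-driven luciferase, pre-cultured 5 days in hormone-depleted medium.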

[12] = qHTS assay to identify small molecule phospholipidosis (PLD) inducers (AID 1259344; active = well fitted curve in the direction sought with a large enough effect; an effect the other way counts as inactive or inconclusive; also: % is scaled to controls: 0 for no effect and ±100 for the full control effect)
Procedure, shortened: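 After 4 h attachment on collagen I, HepG2 cells were dosed with compound alongside LipidTOX Red, kept 24 h at 37 C, fixed, and imaged for lamellar phospholipid pits.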

[13] = qHTS assay to identify small molecule HDAC inhibitors (AID 1259364); also: top concentration of the series differs between compounds; % is scaled to controls: 0 for no effect and ±100 for the full control effect; nearly all actives have a fitted effect of over 45% in size
Procedure, shortened: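 Luminescence read after 30 min room-temperature HDAC-Glo incubation measures cellular class I/II HDAC activity. Compounds were applied for 2 hr at 37 C to HCT-116 wild-type cells seeded the day before.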

[14] = qHTS assay to identify small molecule HDAC inhibitors - cell viability counter screen (AID 1259365)
Procedure, shortened: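 Counter screen in wild-type HCT-116 cells: compounds dissolved in DMSO are pin-transferred onto overnight-plated cells and left 2hr at 37C. ATP-based CellTiter-Glo luminescence then measures viable cells.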

[15] = qHTS assay to identify small molecule antagonists of the sonic hedgehog signaling (Shh) pathway - cell viability counter screen (AID 1259367); also: % is scaled to controls: 0 for no effect and ±100 for the full control effect; nearly all actives have a fitted effect of over 55% in size
Procedure, shortened: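 Conditioned medium drove Shh signaling in 3T3 Gli1-Luc cells exposed to compounds at 37C and 5% CO2. Viability was determined from CellTiter-Fluor fluorescence, with reagent incubated 1 hr after 23 hr of treatment.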

[16] = qHTS assay to identify small molecule agonists of the sonic hedgehog signaling (Shh) pathway (AID 1259368; calls by dose curve;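 also: NIH/3T3-derived 3T3Gli1-Luc cells carrying a stable Gli1-driven firefly luciferase reporter; series mostly up to about 92 µM; % is scaled to controls: 0 for no effect and ±100 for the full control effect; nearly all actives have a fitted effect of over 15% in size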)
Procedure, shortened: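 Luminescence was read after 30 min at room temperature with luciferase reagent. Before that, 3T3Gli1-Luc cells (NIH/3T3 clone, stable Gli1-Luc reporter; 2,000/well) were exposed to compounds for 24 hr at 37C, 5% CO2, compounds being added 4 hr post-plating.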

[17] = A CellTox Green Cytotoxicity Assay to monitor cytotoxicity in HepG2 cells - 32 hour (AID 1224883); also: nearly all actives have a fitted effect of over 50% in size; also: potency is read from the fitted curve at half-maximal effect; as to cytotoxicity increase: % is scaled to controls: 0 for no effect and ±100 for the full control effect
Procedure, shortened: as §2

[18] = qHTS RealTime-Glo MT Cell Viability Assay in HEK293 cells - 8 hour (AID 1224887)
Procedure, shortened: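 Luminescence, which tracks viable cell number through reduction of the prosubstrate to a NanoLuc substrate, was read over continuous 37 C culture. Cells (600/well) were premixed with reagent and rested 5 h before 23 nL of compound in DMSO was pinned.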

[19] = qHTS assay to identify small molecule agonists of the sonic hedgehog signaling (Shh) pathway - cell viability counter screen (AID 1259366)
Procedure, shortened: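 Cells are plated at 2,000 per well and left 4hr at 37C, 5% CO2 before compound addition. After 23hr of treatment, CellTiter-Fluor reagent is added for 1hr at 37C and fluorescence is measured.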

[20] = target: Androgen receptor (Homo sapiens) (UniProt P10275); test: qHTS assay to identify small molecule antagonists of the androgen receptor (AR) signaling pathway using the MDA cell line in the presence of 0.5 nM R1881 (AID 1259243)
Chain of Androgen receptor (Homo sapiens) (P10275 whole entry, looked up): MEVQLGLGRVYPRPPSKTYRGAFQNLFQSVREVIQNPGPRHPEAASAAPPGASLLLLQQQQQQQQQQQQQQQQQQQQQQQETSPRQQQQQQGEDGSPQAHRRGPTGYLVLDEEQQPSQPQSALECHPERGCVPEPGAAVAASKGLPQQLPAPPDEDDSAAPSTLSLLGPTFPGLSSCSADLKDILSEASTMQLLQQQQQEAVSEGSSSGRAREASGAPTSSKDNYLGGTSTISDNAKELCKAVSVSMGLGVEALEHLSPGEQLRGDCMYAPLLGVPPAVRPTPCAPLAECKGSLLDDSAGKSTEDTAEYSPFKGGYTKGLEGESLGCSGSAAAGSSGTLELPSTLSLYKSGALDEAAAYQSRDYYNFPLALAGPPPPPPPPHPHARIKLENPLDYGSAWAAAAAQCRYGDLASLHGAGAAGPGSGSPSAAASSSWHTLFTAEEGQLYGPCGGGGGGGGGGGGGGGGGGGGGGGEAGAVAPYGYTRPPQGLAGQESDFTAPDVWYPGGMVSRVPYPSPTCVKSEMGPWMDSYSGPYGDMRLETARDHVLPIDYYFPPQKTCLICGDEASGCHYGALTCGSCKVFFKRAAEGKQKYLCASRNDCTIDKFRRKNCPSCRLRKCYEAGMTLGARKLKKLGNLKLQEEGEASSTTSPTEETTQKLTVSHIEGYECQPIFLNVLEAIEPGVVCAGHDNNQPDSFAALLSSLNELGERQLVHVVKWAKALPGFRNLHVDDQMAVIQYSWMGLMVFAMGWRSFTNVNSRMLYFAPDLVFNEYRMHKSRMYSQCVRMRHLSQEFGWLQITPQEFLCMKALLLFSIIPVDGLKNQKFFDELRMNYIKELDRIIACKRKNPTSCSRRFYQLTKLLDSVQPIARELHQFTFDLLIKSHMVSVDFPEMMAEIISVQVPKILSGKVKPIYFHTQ
Procedure, shortened: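 Luminescent reporter readout (ONE-Glo, 30 min, room temperature) after 16 hr co-treatment of MDA-kb2 cells with test compounds and 0.5 nM R1881 final, at 37C without CO2. The MMTV-driven luciferase responds to both AR and GR.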

CCOC(=O)C1=C[C@]2(CC)CCCN3CCc4c(n1c1ccccc41)[C@@H]32
inactive: Potency [1] | Potency [2] | Potency [3] | Potency [4] | Potency [5] | Potency [6] | Potency [7] | Potency [8] | Potency [9] | Potency [10] | Potency [11] | Potency [12] | Potency [13] | Potency [14] | Potency [15] | outcome [16]

Cc1oc2c(NC(=O)c3c(Cl)cccc3Cl)cccc2c1C(C)(C)O
active: Potency [17] 49 µM | Potency [11] 13.7 µM
inactive: Potency [1] | Potency [2] | Potency [3] | Potency [18] | Potency [8] | Potency [13] | Potency [14] | Potency [19] | Potency [15] | outcome [16]

Cc1cccc(C)c1NC(=O)CN(CC(=O)O)CC(=O)O
inactive: Potency [1] | Potency [2] | Potency [3] | Potency [4] | Potency [5] | Potency [18] | Potency [6] | Potency [7] | Potency [8] | Potency [9] | Potency [10] | Potency [12] | Potency [13] | Potency [14] | Potency [15] | outcome [16]

O=C1c2ccccc2S(=O)(=O)N1CCCCN1CCN(c2ncccn2)CC1
inactive: Potency [1] | Potency [2] | Potency [3] | Potency [4] | Potency [5] | Potency [18] | Potency [6] | Potency [7] | Potency [8] | Potency [10] | Potency [11] | Potency [12] | Potency [13] | Potency [19] | Potency [15] | outcome [16]

CCCCCCCC/C=C\CCCCCCCC(=O)OCC
inactive: Potency [1] | Potency [2] | Potency [3] | Potency [4] | Potency [5] | Potency [6] | Potency [7] | Potency [8] | Potency [9] | Potency [10] | Potency [13] | Potency [14] | Potency [19] | Potency [15] | outcome [16]

O[C@@H](COc1cccc2ncccc12)CN1CCN(C2c3ccccc3[C@@H]3[C@H](c4ccccc42)C3(F)F)CC1 (stereo partly specified)
inactive: Potency [1] | Potency [2] | Potency [17] | Potency [3] | Potency [6] | Potency [8] | Potency [9] | Potency [10] | Potency [11] | Potency [13] | outcome [16]
active: Potency [20] 13.3 µM

O=C(O)c1ccc(S(=O)(=O)O)cc1C(=O)O
inactive: Potency [1] | Potency [2] | Potency [3] | Potency [4] | Potency [6] | Potency [8] | Potency [10] | Potency [11] | Potency [13] | Potency [14] | Potency [19] | Potency [15] | outcome [16]

NCC(=O)O
inactive: cytotoxicity increase [1] 1.64% [at 15.8 µM] | cytotoxicity [2] 6.15% [at 15.8 µM] | cytotoxicity increase [3] 12.2% [at 15.8 µM] | activity change, negative = cytotoxic [4] 8.2% [at 15.8 µM] | activity change, negative = cytotoxicity [5] 3.07% [at 15.8 µM] | activity change, negative = cytotoxicity [18] 10.2% [at 15.8 µM] | activity change [6] -1.23% [at 15.8 µM, stronger effect = higher value] | cytotoxicity increase [8] 1.21% [at 15.8 µM] | viability change, negative = cytotoxic [10] -5.8% [at 19 µM] | Potency [11] | Potency [12] | activity change, negative = inhibition [13] -0.526% [at 19 µM] | activity change, negative = cytotoxicity [14] 4.81% [at 19 µM] | viability change, negative = cytotoxic [19] -1.71% [at 19 µM] | viability change, negative = cytotoxic [15] 1.33% [at 19 µM] | activity change [16] -0.0794% [at 18.9 µM]
